According to PubChem BioAssay (NCATS):
Inconclusive results are not listed. Active and inactive are the calls of the source. Unless noted, the call rests on the fitted dose curve; in most records, active means well fitted curve in the direction sought with a large enough effect; inconclusive means small, poorly fitted or top-dose-only effect, or another doubt; inactive means no such curve, though single readings can be large; an effect the other way counts as inactive or inconclusive.

Columns and labels:
[1] = target: Lysosomal acid glucosylceramidase (Homo sapiens) (UniProt P04062); assay: Glucocerebrosidase-p2 (AID 348; in the data active means potency below about 10 µM; further: potency means the concentration at half of the fitted maximal effect); conditions: purified GBA, blue fluorogenic substrate, 40 min
Summary of the method: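 Compounds titrated from 0.6 nM upwards against 0.2 nM enzyme in pH 5.9 citric acid/KH2PO4, taurocholate, tween-20; blue fluorogenic substrate 80 uM, 40 min room temperature, stopped and read Ex 365/Em 440 for AC50.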

[2] = AP1 Signaling Pathway (AID 357; active means well fitted curve in either direction with a large enough effect, not every such curve was filed as active; further: on the % scale 0 is the no-effect control and ±100 the full control effect); conditions: ME-180 AP-1-bla reporter, EGF-induced, beta-lactamase ratio, 5 h; at 7.69 µM (top of the series) unless noted
Summary of the method: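 ME-180 cells with beta-lactamase reporter under AP-1 response element, stimulated with EC50 EGF; compounds tested in titration series, 5 h at 37 °C. CCF4 substrate added 2.5 h at room temperature; 460/530 nm emission ratio gave %activity and AC50.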

[3] = target: Cytochrome P450 1A2 (Homo sapiens) (UniProt P05177); assay: p450-cyp1a2 (AID 410; calls by dose curve; further: potency means the concentration at half of the fitted maximal effect); conditions: recombinant CYP1A2, luciferin-ME demethylation, luminescence; series mostly up to 57 µM
Summary of the method: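 20nM CYP1A2 with 100uM Luciferin-ME (at Km) in 100mM KPO4; compound preincubated 10 min, NADPH regeneration added, 60 min at room temperature. Luciferin quantified by luminescence after detection reagent; normalized to 57 uM furafylline.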

[4] = NFAT Signaling Pathway (AID 444; active means well fitted curve in either direction with a large enough effect, not every such curve was filed as active;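 further: carbachol stimulus at about its EC50 of 1 µM final; on the % scale 0 is the no-effect control and ±100 the full control effect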); conditions: Jurkat NFAT-bla M1, carbachol, beta-lactamase ratio, 5 h; at 7.69 µM (top of the series) unless noted
Summary of the method: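 Jurkat cells carrying an NFAT-driven β-lactamase reporter and co-transfected muscarinic M1 receptor were treated with compound plus carbachol (1 uM final, an EC50 level) for 5 h at 37 °C. CCF4 loading followed for 1 h at RT; 460/530 nm ratio gave %activity.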

[5] = Stat Signaling Pathway (AID 446; active means well fitted curve in either direction with a large enough effect, not every such curve was filed as active;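 further: ME-180 cervical cancer cells given 40 pM IL-6 alongside compound; SIE-controlled beta-lactamase reporter measured as 460/530 nm FRET emission ratio; on the % scale 0 is the no-effect control and ±100 the full control effect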); conditions: ME-180 SIE beta-lactamase reporter, IL-6 stimulated, 5 h; at 7.69 µM (top of the series) unless noted
Summary of the method: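 ME-180 cells carrying a SIE-driven beta-lactamase reporter are stimulated with 40 pM IL-6 for 5 h at 37C in the presence of compound. The 460/530 nm FRET substrate ratio is read after 2.5 h at RT. Data are normalised to 300 pM IL-6 and to 125 nM JAK inhibitor controls.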

[6] = target: Glucocorticoid receptor (Homo sapiens) (UniProt P04150); assay: GR-GFP Redistribution (AID 450;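 active means compounds whose dose series gives a full or clear partial fitted curve of increased nuclear translocation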; further: potency means the concentration at half of the fitted maximal effect); conditions: U2OS GR-GFP nuclear translocation, laser cytometry, 2 h
[7] = target: Glucocorticoid receptor (Homo sapiens) (UniProt P04150); assay: GR-EFC Redistribution (AID 451; calls by dose curve; further: potency means the concentration at half of the fitted maximal effect); conditions: CHO-K1 GR-EFC translocation, beta-gal luminescence, 2 h
Summary of the method: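 CHO-K1 cells stably expressing nuclear-localized β-gal enzyme acceptor and GR fused C-terminally to the enzyme donor fragment; ligand-driven nuclear translocation restores β-gal by complementation. Compounds titrated up to 46 uM final, 2 h at 37 °C; luminescence read.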

[8] = target: Cytochrome P450 3A4 (Homo sapiens) (UniProt P08684); assay: qHTS Assay for Activators of Cytochrome P450 3A4 (AID 885); conditions: recombinant CYP3A4, Luciferin-PPXE luminescence, 60 min; series mostly up to 57.1 µM; further: nearly all actives have a fitted effect of over 65% in size
Summary of the method: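 Human CYP3A4 (20 nM) with Luciferin-PPXE at 25 uM (its KM) in 200 mM KPO4; 10 min compound preincubation, then NADPH regeneration and 60 min reaction at RT. Luciferin read by luminescence; normalized to 57 uM ketoconazole full inhibition.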

[9] = target: Cytochrome P450 2C19 (Homo sapiens) (UniProt P33261); assay: qHTS Assay for Inhibitors and Substrates of Cytochrome P450 2C19 (AID 899); conditions: recombinant CYP2C19, luciferin-H EGE luminescence; series mostly up to 57.1 µM; further: potency means the concentration at half of the fitted maximal effect; nearly all actives have a fitted effect of over 60% in size
Summary of the method: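 NADPH-dependent conversion of Luciferin-H EGE (10uM, at KM) by 5nM enzyme in 50mM KPO4, 60 min at 37C following 10 min compound preincubation. Stopped with luciferin detection buffer; luminescence read after 20 min.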

[10] = Confirmation and Secondary Assay for Modulators of Hemoglobin Beta Chain Splicing at IVS2 654 locus (AID 910); conditions: HeLa EGFP-654 splicing reporter, GFP fluorescence, 48 h; series mostly up to 38.3 µM;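 further: per-well total GFP intensity by laser scanning cytometry after 2-day treatment; % of control where 0% means no effect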
Summary of the method: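 HeLa cells stably carrying EGFP interrupted by mutant beta-globin IVS2-654 intron (CMV-driven) were treated with compound for 2 days at 37C; corrected splicing was scored as total peak GFP intensity per well (488 nm excitation, 500-520 nm emission).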

[11] = Confirmation and Secondary Assay for Modulators of Hemoglobin Beta Chain Splicing at IVS2 705 locus (AID 930); conditions: HeLa EGFP-705 splicing reporter, GFP fluorescence, 48 h; series mostly up to 38.3 µM;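 further: HeLa cells stably expressing the EGFP-705 splicing reporter; GFP fluorescence per well restored by corrected splicing of the IVS2-705 intron in EGFP; % of control where 0% means no effect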
Summary of the method: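 Per-well GFP, captured at 1 x 8 µm resolution with 488 nm excitation, served as the read-out for HeLa EGFP-705 cells incubated 2 days with test compound versus DMSO.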

[12] = qHTS Assay for Lipid Storage Modulators (AID 1519; calls by dose curve); conditions: Drosophila S3 cells, BODIPY lipid droplet/cell ratio, laser cytometry, cells loaded with oleic acid; for activity change, negative = inhibition: at 57.5 µM (top of the series)
Summary of the method: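 Cells seeded at 5,000 per well were treated with compounds over a concentration series and loaded with oleic acid (400 uM, as added). Lipid droplet fluorescence (488 nm excitation, 500-530 nm channel) was read by laser-scanning cytometry and normalized to 20 uM Triacsin C.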

[13] = target: Ubiquitin carboxyl-terminal hydrolase 1 (Homo sapiens) (UniProt O94782); assay: Inhibitors of USP1/UAF1: Pilot qHTS (AID 504865); conditions: purified USP1/UAF1, Ub-rhodamine cleavage fluorescence; series mostly up to 54.9 µM;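 further: rhodamine fluorescence freed from ubiquitin-rhodamine substrate followed over time; top concentration of the series differs between compounds; on the % scale 0 is the no-effect control and ±100 the full control effect; nearly all actives have a fitted effect of over 35% in size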
Summary of the method: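 Kinetic fluorescence assay: 1nM USP1/UAF1, 15 min compound preincubation, then 150nM Ub-Rho; 480/540 nm.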

[14] = Primary qHTS for small molecule stabilizers of the endoplasmic reticulum resident proteome: Secreted ER Calcium Modulated Protein (SERCaMP) assay (AID 1508630); conditions: SH-SY5Y GLuc-SERCaMP (Gaussia luciferase released on ER calcium loss) secretion, thapsigargin, luminescence; series mostly up to 38.4 µM; further: on the % scale 0 is the no-effect control and ±100 the full control effect
Summary of the method: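 GLuc-SERCaMP-expressing SH-SY5Y cells, pretreated 16 h with compound, are challenged with thapsigargin to empty ER calcium stores; after 4 h, coelenterazine is added directly to the medium and luminescence is imaged.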

[15] = target: Mitogen-activated protein kinase 10 (Mus musculus) (UniProt Q61831); assay: JNK3 AlphaScreen Assay (AID 530; active means well fitted curve in either direction with a large enough effect, not every such curve was filed as active); conditions: JNK3 lysate, c-Jun phosphorylation; series mostly up to 57.1 µM
Summary of the method: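 Inhibitors reduce antibody binding to phosphorylated biotin-cJun, lowering AlphaScreen luminescence. Lysates from HepG2 cells pre-activated by IL-1beta plus TNF-alpha supplied JNK3; compounds were titrated.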

[16] = target: 3',5'-cyclic-AMP phosphodiesterase 4B (Homo sapiens) (UniProt Q07343); assay: qHTS Assay for Inhibitors of PDE-IV (AID 607; active means well fitted activation curve with a large enough effect in the main read-out, with a control signal flat, not every such curve was filed as active; further: % of control where 0% means no effect); conditions: HEK293 ACTOne CNG channel cells, membrane potential fluorescence; series mostly up to 22.9 µM
Summary of the method: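 HEK293 ACTOne cells with CNG channel (1000/well), endogenous PDE4; membrane potential dye, compounds up to 22.9 uM final. Fluorescence Ex 535/Em 590; RO 20-1724 (100 uM final) as reference.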

[17] = target: Cytochrome P450 3A4 (Homo sapiens) (UniProt P08684); assay: qHTS Assay for Inhibitors and Substrates of Cytochrome P450 3A4 (AID 884); conditions: recombinant CYP3A4, Luciferin-PPXE luminescence; series mostly up to 57.1 µM; further: nearly all actives have a fitted effect of over 50% in size; further: potency means the concentration at half of the fitted maximal effect
Summary of the method: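 20 nM human CYP3A4 with 25 uM Luciferin-PPXE (at KM) in 200 mM KPO4, preincubated 10 min with compound; NADPH regeneration started a 60 min RT reaction. Luciferin detected by luminescence, normalized to 57 uM ketoconazole as full inhibition.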

[18] = qHTS Assay for Identification of Small Molecule Agonists for Hypoxia Response Element Signaling Pathway (AID 914; active means well fitted activation curve with a large enough effect in the signal ratio, with a control signal flat, not every such curve was filed as active; the % refers to the signal ratio; further: % of control where 0% means no effect); conditions: ME-180 (cervical carcinoma) HRE-bla reporter, beta-lactamase ratio, CoCl2, 17 h; activation: stronger effect = higher value
Summary of the method: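 In Opti-MEM containing 0.5% dialyzed FBS and 10 mM HEPES, ME-180 HRE-bla cells received a compound titration and EC50 CoCl2. They were incubated 17 hours, then CCF4-loaded 2.5 hours at room temperature before ratio reading.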

[19] = measured here: cell count channel max response
[20] = measured here: lipid channel max response

Chain of Cytochrome P450 1A2 (Homo sapiens) (P05177 whole entry, looked up): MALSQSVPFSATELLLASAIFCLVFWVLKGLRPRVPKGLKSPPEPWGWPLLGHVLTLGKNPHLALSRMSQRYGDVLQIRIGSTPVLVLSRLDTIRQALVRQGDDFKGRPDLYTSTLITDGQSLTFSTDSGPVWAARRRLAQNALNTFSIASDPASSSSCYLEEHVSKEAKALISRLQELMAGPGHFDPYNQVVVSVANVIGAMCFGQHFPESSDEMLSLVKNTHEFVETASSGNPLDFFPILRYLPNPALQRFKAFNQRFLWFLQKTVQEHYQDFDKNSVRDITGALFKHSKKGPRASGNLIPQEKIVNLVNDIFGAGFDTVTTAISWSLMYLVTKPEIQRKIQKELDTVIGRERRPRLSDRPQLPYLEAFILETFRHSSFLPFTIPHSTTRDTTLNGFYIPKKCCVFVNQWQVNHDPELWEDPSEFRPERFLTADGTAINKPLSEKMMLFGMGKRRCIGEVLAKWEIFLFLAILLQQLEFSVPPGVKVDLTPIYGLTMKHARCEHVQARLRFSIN
Chain of Lysosomal acid glucosylceramidase (Homo sapiens) (P04062 whole entry, looked up): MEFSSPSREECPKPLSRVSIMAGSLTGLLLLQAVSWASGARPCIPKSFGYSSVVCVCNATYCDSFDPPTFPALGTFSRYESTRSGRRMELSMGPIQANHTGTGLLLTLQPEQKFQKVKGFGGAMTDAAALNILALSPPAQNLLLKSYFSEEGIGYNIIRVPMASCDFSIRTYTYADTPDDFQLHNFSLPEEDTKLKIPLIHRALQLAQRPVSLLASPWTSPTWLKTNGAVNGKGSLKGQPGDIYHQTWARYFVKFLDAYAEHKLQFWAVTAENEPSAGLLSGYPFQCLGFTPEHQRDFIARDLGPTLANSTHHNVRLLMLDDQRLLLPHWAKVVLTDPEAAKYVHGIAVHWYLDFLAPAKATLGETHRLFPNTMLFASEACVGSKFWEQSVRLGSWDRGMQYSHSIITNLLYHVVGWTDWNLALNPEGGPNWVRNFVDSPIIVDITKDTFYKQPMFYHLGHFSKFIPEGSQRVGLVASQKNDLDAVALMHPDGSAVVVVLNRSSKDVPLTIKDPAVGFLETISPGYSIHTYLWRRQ
Chain of Ubiquitin carboxyl-terminal hydrolase 1 (Homo sapiens) (O94782 whole entry, looked up): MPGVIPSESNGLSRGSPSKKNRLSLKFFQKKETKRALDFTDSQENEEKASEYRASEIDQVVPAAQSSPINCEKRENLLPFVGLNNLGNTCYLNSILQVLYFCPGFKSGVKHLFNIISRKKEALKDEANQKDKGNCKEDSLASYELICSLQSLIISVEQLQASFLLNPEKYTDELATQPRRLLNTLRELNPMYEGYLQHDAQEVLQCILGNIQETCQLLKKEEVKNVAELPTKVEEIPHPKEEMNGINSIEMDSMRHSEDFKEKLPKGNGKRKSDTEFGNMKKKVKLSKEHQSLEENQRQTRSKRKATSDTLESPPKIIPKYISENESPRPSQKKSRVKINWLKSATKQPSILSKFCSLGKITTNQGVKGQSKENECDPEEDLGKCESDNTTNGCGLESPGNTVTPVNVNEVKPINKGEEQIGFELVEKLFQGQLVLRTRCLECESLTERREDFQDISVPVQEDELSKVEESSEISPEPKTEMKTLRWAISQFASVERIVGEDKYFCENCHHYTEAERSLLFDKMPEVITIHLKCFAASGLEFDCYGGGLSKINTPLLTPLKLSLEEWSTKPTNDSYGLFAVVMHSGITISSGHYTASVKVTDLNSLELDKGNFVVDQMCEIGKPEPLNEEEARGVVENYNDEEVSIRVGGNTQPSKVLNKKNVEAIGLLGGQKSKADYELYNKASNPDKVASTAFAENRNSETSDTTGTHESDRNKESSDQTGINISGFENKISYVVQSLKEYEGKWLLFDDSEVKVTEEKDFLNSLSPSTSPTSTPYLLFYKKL
Chain of 3',5'-cyclic-AMP phosphodiesterase 4B (Homo sapiens) (Q07343 whole entry, looked up): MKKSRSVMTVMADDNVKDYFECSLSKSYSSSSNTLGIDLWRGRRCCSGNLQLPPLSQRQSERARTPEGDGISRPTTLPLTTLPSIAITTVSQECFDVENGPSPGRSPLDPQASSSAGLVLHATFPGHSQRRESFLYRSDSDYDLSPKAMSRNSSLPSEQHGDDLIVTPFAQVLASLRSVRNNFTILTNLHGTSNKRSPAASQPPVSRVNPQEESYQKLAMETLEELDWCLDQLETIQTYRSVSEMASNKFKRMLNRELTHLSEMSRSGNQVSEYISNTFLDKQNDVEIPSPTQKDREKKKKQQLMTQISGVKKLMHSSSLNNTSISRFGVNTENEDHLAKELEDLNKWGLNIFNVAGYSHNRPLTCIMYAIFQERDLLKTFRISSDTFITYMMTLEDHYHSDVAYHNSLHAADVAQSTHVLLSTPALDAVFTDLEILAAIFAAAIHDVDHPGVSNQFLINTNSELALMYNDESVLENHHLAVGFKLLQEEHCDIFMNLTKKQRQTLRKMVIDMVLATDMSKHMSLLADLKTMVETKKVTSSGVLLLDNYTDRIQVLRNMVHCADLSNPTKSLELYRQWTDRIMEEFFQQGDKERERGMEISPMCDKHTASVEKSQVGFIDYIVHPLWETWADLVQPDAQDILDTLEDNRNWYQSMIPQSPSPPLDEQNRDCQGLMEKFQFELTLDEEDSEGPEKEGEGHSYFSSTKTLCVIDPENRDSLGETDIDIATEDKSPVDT
Chain of Glucocorticoid receptor (Homo sapiens) (P04150 whole entry, looked up, the tested form may be a part): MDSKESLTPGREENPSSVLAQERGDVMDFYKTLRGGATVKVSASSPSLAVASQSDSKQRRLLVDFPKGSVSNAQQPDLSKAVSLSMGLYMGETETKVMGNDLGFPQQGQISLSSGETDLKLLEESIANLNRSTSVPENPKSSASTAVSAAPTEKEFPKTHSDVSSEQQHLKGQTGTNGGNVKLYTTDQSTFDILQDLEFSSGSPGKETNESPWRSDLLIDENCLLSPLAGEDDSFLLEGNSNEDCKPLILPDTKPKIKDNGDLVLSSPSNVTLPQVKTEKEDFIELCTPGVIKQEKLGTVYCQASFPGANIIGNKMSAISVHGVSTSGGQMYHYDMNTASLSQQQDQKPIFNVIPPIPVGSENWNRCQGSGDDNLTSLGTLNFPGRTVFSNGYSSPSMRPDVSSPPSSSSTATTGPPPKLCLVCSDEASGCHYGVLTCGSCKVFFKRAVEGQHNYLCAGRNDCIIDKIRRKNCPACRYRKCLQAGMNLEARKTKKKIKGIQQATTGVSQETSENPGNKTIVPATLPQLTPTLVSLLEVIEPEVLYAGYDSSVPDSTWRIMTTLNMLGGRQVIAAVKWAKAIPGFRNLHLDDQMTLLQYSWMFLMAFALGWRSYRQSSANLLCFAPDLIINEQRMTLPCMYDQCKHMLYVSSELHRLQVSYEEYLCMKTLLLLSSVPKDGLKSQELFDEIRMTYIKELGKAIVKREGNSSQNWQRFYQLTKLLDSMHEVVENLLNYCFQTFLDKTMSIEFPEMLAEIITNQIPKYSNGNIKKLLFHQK
Chain of Cytochrome P450 3A4 (Homo sapiens) (P08684 whole entry, looked up): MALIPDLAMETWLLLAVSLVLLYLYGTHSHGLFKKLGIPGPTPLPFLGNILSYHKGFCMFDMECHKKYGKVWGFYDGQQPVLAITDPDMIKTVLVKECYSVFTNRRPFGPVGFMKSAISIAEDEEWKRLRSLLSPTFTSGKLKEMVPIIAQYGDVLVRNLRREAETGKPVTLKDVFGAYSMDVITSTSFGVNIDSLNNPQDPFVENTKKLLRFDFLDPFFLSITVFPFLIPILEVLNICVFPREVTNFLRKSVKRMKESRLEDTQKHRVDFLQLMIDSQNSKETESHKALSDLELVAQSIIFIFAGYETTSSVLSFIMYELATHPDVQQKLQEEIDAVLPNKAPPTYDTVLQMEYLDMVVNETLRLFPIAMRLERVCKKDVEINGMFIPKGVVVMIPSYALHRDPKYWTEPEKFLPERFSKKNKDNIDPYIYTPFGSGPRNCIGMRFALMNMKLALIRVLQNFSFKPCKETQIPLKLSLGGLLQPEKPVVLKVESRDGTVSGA
Chain of Cytochrome P450 2C19 (Homo sapiens) (P33261 whole entry, looked up): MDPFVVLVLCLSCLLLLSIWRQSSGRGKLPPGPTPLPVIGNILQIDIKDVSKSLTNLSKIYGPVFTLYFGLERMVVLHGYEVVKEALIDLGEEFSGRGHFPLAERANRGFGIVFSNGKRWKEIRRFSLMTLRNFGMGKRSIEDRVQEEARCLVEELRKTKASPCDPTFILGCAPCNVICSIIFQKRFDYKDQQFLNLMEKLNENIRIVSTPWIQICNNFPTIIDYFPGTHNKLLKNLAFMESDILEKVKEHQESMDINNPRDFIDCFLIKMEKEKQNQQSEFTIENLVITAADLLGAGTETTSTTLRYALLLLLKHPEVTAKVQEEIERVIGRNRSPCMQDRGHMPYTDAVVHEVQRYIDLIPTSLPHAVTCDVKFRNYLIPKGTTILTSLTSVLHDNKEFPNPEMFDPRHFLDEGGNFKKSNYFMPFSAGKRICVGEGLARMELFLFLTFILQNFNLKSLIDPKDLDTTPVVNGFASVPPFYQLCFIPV

| SMILES | Potency [1] | activity change, negative = inhibition [2] | Potency [3] | activity change, negative = inhibition [4] | activity, negative = inhibition [5] | Potency [6] | Potency [7] | Potency [8] | Potency [9] | outcome [10] | outcome [11] | activity change, negative = inhibition [12] | max response [12, 19] | max response [12, 20] | Potency [13] | Potency [14] | outcome [15] | Potency [16] | Potency [17] | activation [18] |
| --- | --- | --- | --- | --- | --- | --- | --- | --- | --- | --- | --- | --- | --- | --- | --- | --- | --- | --- | --- | --- |
| COc1ccc2[nH]cc(CCNc3ncncc3-c3ccc(N(C)C)cc3)c2c1 | > 11.4 µM (inactive) | -27.6% (inactive) | 251 nM (active) | 4.01% (inactive) | -7.73% (inactive) | > 46 µM (inactive) | > 46 µM (inactive) | inactive | 1.58 µM (active) | inactive | inactive | 5.88% (inactive) | 5.01% | 11% | inactive | inactive |  |  |  |  |
| COc1ccccc1-c1cncnc1-n1ccnc1 | > 11.4 µM (inactive) | -7.86% (inactive) | 12600 nM (active) | 1.61% (inactive) | 10.2% (inactive) | > 46 µM (inactive) | > 46 µM (inactive) |  |  | inactive | inactive | 7.28% (inactive) | 19.4% | 28.5% | inactive | inactive | inactive | inactive | inactive |  |
| c1csc(CNc2ncncc2-c2ccc3c(c2)OCO3)c1 | > 11.4 µM (inactive) | -9.82% (inactive) | 200 nM (active) | -6.2% (inactive) | 6.16% (inactive) | > 46 µM (inactive) | > 46 µM (inactive) |  | 0.794 µM (active) | inactive | inactive | 6.61% (inactive) | 0.346% | 8.95% | inactive | inactive | inactive |  |  |  |
| CNc1ccnc(-c2c(C)noc2C)n1 | > 11.4 µM (inactive) | 2.46% (inactive) | 1260 nM (active) | 1.59% (inactive) | 12.4% (inactive) | > 46 µM (inactive) | > 46 µM (inactive) | inactive |  | inactive | inactive | 4.8% (inactive) | -12.7% | -8.12% | inactive | inactive | inactive | inactive |  | 11.5% (inactive) |
| Cc1noc(C)c1-c1cc(NC2CC2)ncn1 | > 11.4 µM (inactive) | -3.03% (inactive) | 316 nM (active) | 3.57% (inactive) | 5.59% (inactive) | > 46 µM (inactive) | > 46 µM (inactive) | inactive |  | inactive | inactive | 11% (inactive) | 17% | 27.1% | inactive | inactive | inactive | inactive |  |  |
| c1cncc(CNc2ncncc2-c2ccc3c(c2)OCO3)c1 | > 11.4 µM (inactive) | -3.33% (inactive) | 398 nM (active) | 6.22% (inactive) | 0.562% (inactive) | > 46 µM (inactive) | > 46 µM (inactive) | inactive |  | inactive | inactive | 8.63% (inactive) | 10.5% | 22.7% | inactive | inactive | inactive | inactive | 398 nM (active) |  |
